Measured values taken from PubChem BioAssay (EPA / NIEHS).
Where a structure was tested more than once in an assay, its records may differ in their call. Active and inactive are the calls of the source. Rule for the calls: active = hit-call score of the fitted dose curve at least 0.9, where 1 is the maximum; inactive = score below 0.9.

test: ATG_RORE_CIS: Attagene CIS-FACTORIAL HepG2 Assay for human RAR-related Orphan Receptor Element (RORE) (AID 2282959); conditions: HepG2 Attagene cis-factorial RORE reporter, mRNA; actives raise or lower the signal
Procedure: ATG_CIS is a cell-based, multiplexed-readout assay that uses HepG2, a human liver cell line, with measurements taken at 24 hours after chemical dosing in a 24-well plate.ATG_RORE_CIS is one of 52 assay component(s) measured or calculated from the ATG_CIS assay. It is designed to make measurements of mRNA induction, a form of inducible reporter, as detected with fluorescence intensity signals by Reverse transcription polymerase chain reaction (RT-PCR) and Capillary electrophoresis technology.Data from the assay component ATG_RORE_CIS was analyzed into 1 assay endpoint. This assay endpoint, ATG_RORE_CIS, was analyzed with bidirectional fitting relative to DMSO as the negative control and baseline of activity. Using a type of inducible reporter, measures of mRNA for gain or loss-of-signal activity can be used to understand the reporter gene at the transcription factor-level as they relate to the gene RORA and RORB and RORC. Furthermore, this assay endpoint can be referred to as a primary readout, because this assay has produced multiple assay endpoints where this one serves a reporter gene function. To generalize the intended target to other relatable targets, this assay endpoint is annotated to the nuclear receptor intended target family, where the subfamily is orphan.
Human liver HepG2 cells are transiently transfected with multiple reporter transcription units (MRTUs) in 6-well plates using FuGene 6 reagent (Roche; 3 ml FuGene/1 mg DNA). The MRTU constructs are regulated by a cis-regulating element (promoter). […] A major difference between the CIS and TRANS system is that in CIS activities of endogenous TFs are measured, whereas the TRANS assay evaluates changes in activities of exogenous, chimeric NR-Gal4 proteins. […] At the end of 24 hour incubation, total RNA was isolated using TriZol reagent (Invitrogen). The isolated RNA is then reverse-transcribed using oligo(dT) primer and Mo-MLV reverse transcriptase (Invitrogen) with DNAse I (Ambion) treatment for 30 min. The one-tenth of the produced cDNA was amplified by PCR using Taq DNA polymerase (Invitrogen) and two reporter sequence-specific primers. The PCR products were fluorescently labeled by primer extension with 6-arboxyfluorescein (6-FAM) 5'-labeled reporter sequence-specific primer (2 min at 95 C, 20 s at 68 C and 10 min at 72 C) and these products were digested with 5U of HpaI (New England Biolabs) for 2h at 37 C. The fragments were purified using Qiaquick PCR columns (Qiagen), analyzed on an ABI 3130xL genetic analyzer (Applied Biosystems) with peak positions identified by using a set of X-rhodamine (ROX)-labeled MapMarker1000 molecular weight standards (BioVentures). The raw capillary electrophoresis data was processed using Attagraph software (Attagene).

outcome, inactive:
CC(C)COC(=O)CCCCC(=O)OCC(C)C
CC(C)NCC(O)c1ccc(O)c(O)c1 (stereo not given)
CN(C)CCCN1c2ccccc2Sc2ccc(Cl)cc21
CCCCCCC(C=O)=Cc1ccccc1
O=C(O)c1[nH]n(-c2ccc(S(=O)(=O)O)cc2)c(=O)c1N=Nc1ccc(S(=O)(=O)O)cc1
CC(C)(C)c1ccccc1
COc1ccc(OC(F)(F)F)cc1CN[C@H]1CCCN[C@H]1c1ccccc1
CCCC(=O)O
CC(=O)CC(c1ccccc1)c1c(O)c2ccccc2oc1=O (stereo not given)
CCCC[C@H]1CN(CC2CCOCC2)C(=O)OC12CCN(C1(C)CCN(C(=O)c3c(C)ncnc3C)CC1)CC2
O=C(Oc1ccccc1)c1cccc(C(=O)Oc2ccccc2)c1
COc1ccc(C(=O)Nc2nc3ccccc3c(NCc3ccccc3)c2C#N)cc1
Cc1ccc(C(C)(C)C)c(O)c1
CC(=O)S[C@H](C(=O)N[C@H]1Cc2ccccc2[C@H]2CCC[C@@H](C(=O)O)N2C1=O)C(C)C
CC(C)c1cccc(C(C)C)c1
CC(COCC(C)OC(=O)c1ccccc1)OC(=O)c1ccccc1 (stereo not given)
C=CCCCCCCCCCCCC
COC(=O)CCC(=O)OC
Cc1occc(=O)c1O
CCN(CC)CCOc1ccc(C(=C(Cl)c2ccccc2)c2ccccc2)cc1
CC1(C)C(=O)NC(=O)N1CO
NC=O
Nc1nc(Cl)nc2c1ncn2[C@H]1C[C@H](O)[C@@H](CO)O1
CN(C)CCCN(C)CCCN(C)C
CC(=O)OC1CC(C)OC(C)O1 (stereo not given)
CS(=O)(=O)c1ccc([C@@H](C[C@H]2CCC(=O)C2)C(=O)Nc2cnccn2)cc1Cl
O=C1CCCCC1
CCc1cc(C2=C(C(=O)O)N(c3ccccc3C(F)(F)F)S(=O)(=O)c3ccccc32)cc2c1OCO2
O=C(N[C@@H](c1ccccc1)[C@@H]1CCCCN1)c1cccc(C(F)(F)F)c1Cl
O=C1O[C@H]([C@H](O)CO)C(O)=C1O
CC(N)=O
O=C(NS(=O)(=O)/C=C/c1cccs1)c1ccc(F)cc1Br
Oc1ccc(O)cc1

AC50, active:
CC(C)OC(=O)C(C)(C)Oc1ccc(C(=O)c2ccc(Cl)cc2)cc1 27.5 µM
Oc1ccccc1O 23.2 µM
CCC(C)N(C)C(=O)c1cc2ccccc2c(-c2ccccc2Cl)n1 (stereo not given) 46.9 µM
O=C1OC(c2ccc(O)cc2)(c2ccc(O)cc2)c2ccccc21 26.7 µM
CCN(CC)CCOc1ccc(C(=C(Cl)c2ccccc2)c2ccccc2)cc1 9.35 µM
CCc1nc(N)nc(N)c1-c1ccc(Cl)cc1 42.5 µM
NC(=Nc1ccccc1)Nc1ccccc1 29.5 µM
